Measured values: PubChem BioAssay AID624415 (National Center for Advancing Translational Sciences (NCATS), 2012)
The campaign covered roughly 390,000 compounds. About 60 (0.02%) were called active. Rule as the data show it: active = activity change below about -50%; inconclusive = between about -30% and that limit; inactive = weaker than that. Shown is part of a subset that was picked to be rich in actives.

Target: Mucolipin-1 (Homo sapiens) (UniProt Q9GZU1)
Assay: qHTS for Inhibitors of the Human Mucolipin Transient Receptor Potential 1 (TRPML1);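 also: stimulus is agonist 54-4 at its EC80 concentration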
Details: TRPML1-inducible cells, Ca2+ dye fluorescence, FDSS; hits give low values; inhibition of EC80 agonist-evoked calcium signal
Text: Mutations of human Mucolipin transient receptor potential 1 (TRPML1) cause type IV mucolipidosis (ML4), a devastating neurodegenerative disease in young children. […] Currently, there is no treatment for ML4. […] Under physiological conditions, TRPMLs regulate membrane trafficking by transducing information about PI(3,5)P2 levels into changes in juxtaorganellar Ca2+, thereby triggering membrane fusion/fission events in the late endocytic pathways (endolysosomal trafficking). In addition, TRPML1 mediates release of Fe2+ from late endosomes and lysosomes, which is essential for cellular iron metabolism. Thus, impaired ion (Ca2+ and Fe2+) homeostasis underlies lysosomal dysfunction and ML4 phenotypes. In ML4 cells, the problem is twofold. First, defective Ca2+-dependent membrane trafficking due to TRPML1-deficiency causes accumulation of lipids and other bio-materials in the lysosome. The second strike comes from the lysosomal iron overload (due to impairment of TRPML1's Fe2+ conductivity), which converts the accumulated materials into the nondegradable (resistant to lysosomal degradation) lipofuscin (also called aging pigment) in the lysosome. Lipofuscin accumulation dramatically compromises the functions of lysosomes.
Niemann-Pick type C (NPC) disease is another lysosome storage disease (LSD) with severe neurodegeneration during the childhood. Currently, there is no cure for NPC. […] Thus, TRPML1 is likely to be an essential regulator of lysosome ion homeostasis. We specifically hypothesize that stimulating TRPML1's Fe2+/Ca2+ channel activity in the lysosome using synthetic agonists can alleviate neurodegeneration associated with ML4 or NPC.
To this end, a high throughput screen was developed in a miniaturized format to screen against the Molecular Libraries Small Molecule Repository (MLSMR) to find small molecules that act either as inhibitors or agonist against the TRPML1 channel.
NIH Chemical Genomics Center [NCGC]
NIH Molecular Libraries Probe Centers Network [MLPCN]
Assay Submitter (PI): Haoxing Xu, University of Michigan Ann Arbor
TRPML1-DL cells are dissociated from flasks, counted and, brought up to a density of 500,000 cells per mL of media containing a 1X Tet inducer. Using a Multidrop Combi, 3 uL of this cell solution is dispensed to each well of a 1536 TC treated, black, clear bottom hi base plate for a final cell density of 1,500 cells per well. The assay plates are incubated overnight (approximately 16 hours) at 37 degrees C and 5% CO2. Using a Multidrop Combi, 2 uL of ABD Ca8 no wash dye plus quencher is added to each well. The assay plates incubate at room temperature in the dark for 45-90 minutes. The assay plate is read on the FDSS using the following protocol: 10 second baseline read, 23 nL of compounds and controls are added using 1536 pintool, agonist read for 110 seconds, 1 uL EC80 addition (4 uM final 54-4 diluted in media), antagonist read for 110 seconds.
% is scaled to controls: 0 for no effect and ±100 for the full control effect.

Chain of Mucolipin-1 (Homo sapiens) (Q9GZU1 whole entry, looked up): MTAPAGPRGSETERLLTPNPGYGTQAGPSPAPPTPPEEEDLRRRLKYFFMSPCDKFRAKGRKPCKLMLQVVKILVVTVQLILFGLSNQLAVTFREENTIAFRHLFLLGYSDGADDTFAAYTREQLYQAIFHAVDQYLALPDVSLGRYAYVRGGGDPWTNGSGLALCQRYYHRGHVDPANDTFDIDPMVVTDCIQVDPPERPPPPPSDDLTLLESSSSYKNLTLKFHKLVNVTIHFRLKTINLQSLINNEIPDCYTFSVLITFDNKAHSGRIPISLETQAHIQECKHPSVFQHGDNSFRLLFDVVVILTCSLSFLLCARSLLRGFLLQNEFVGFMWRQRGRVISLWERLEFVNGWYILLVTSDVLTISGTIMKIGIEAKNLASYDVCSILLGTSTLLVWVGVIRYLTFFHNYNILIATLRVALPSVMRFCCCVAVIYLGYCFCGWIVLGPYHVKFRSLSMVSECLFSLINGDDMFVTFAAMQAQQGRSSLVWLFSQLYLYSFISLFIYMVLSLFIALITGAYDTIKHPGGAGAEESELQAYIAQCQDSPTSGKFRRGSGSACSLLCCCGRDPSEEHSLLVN

Activity change, negative = inhibition, inactive:
COc1c(Cl)cc(C(=O)N(Cc2ccccc2F)C2CCS(=O)(=O)C2)cc1Cl (stereo not drawn) -13.9%, COc1ccccc1-c1cc(C(F)(F)F)nc(S(=O)(=O)CCCC(=O)Nc2cc(C)ccc2O)n1 -10.5%, CCOc1ccc(S(=O)(=O)Nc2ccc3oc4c(c3c2)CC(C)CC4)cc1 (stereo not drawn) 2.72%, CCCSc1ncc(Cl)c(C(=O)Nc2sc3c(c2C(=O)NCCOC)CCCC3)n1 20.3%, CCOc1ccc(C(=O)c2cn(Cc3ccc(F)cc3)c3ccc(F)cc3c2=O)cc1 34.7%, Cc1cccc2c1-c1sc(C(=O)Nc3ccc(F)cc3F)cc1CO2 18.7%, CCOC(=O)C1CCN(C(c2ccc(F)cc2)c2sc3nc(-c4ccco4)nn3c2O)CC1 (stereo not drawn) -5.17%, CC(=O)N1CCCc2cc(S(=O)(=O)N3CCC(C(=O)NCc4ccc(C)cc4)CC3)ccc21 23%, COc1ccc(-c2c3c(=O)n(C)c(=O)n(C)c3c3c(C)nc4ccccc4n23)cc1 -0.184%, CCc1ccc(-n2nc(C)c3c(C)cc(=O)n(CC(=O)Nc4ccc(F)cc4C)c32)cc1 1.68%, O=C(CCS(=O)(=O)c1cc(Br)cc2c1N(C(=O)C1CC1)CC2)Nc1ccc(Br)cc1F -10.7%, Cn1cc(S(=O)(=O)N2CCCCCC2)cc1C(=O)N1CCN(c2ccc(F)cc2)CC1 -18.5%, CCCS(=O)(=O)c1c(Nc2ccccc2C)sc(C(=O)c2ccccc2)c1N 6.08%, O=C(Nc1ccc2c(c1)OCO2)c1cc(-c2cccc(Cl)c2)on1 1.26%, CCc1nc2onc(C)c2c(=O)n1CC(=O)O -8.95%, COc1ccc2c(c1)Cc1sc(NC(=O)c3ccccc3Br)nc1-2 -10.7%, Cc1cccc(N2CCN(C(=O)c3cnc(N4CCCC4)nc3C)CC2)c1C 12.6%, CCCCNC(=O)CSc1nc2cc3c(cc2c(=O)n1CCCCCC(=O)NCc1ccc2c(c1)OCO2)OCO3 22.7%, CCN(CCCNC(=O)c1cc2c(=O)n(CC)c3ccccc3c2s1)Cc1ccccc1 14.6%, Cc1cc2c(cc1C)C(c1cccc(OC(C)C)c1)CC(=O)N2 (stereo not drawn) -6.57%, Cc1ccc(NC(=O)Cc2ccc(NC(=O)N3CCCCc4ccccc43)cc2)cc1 8.17%, COc1ccc(Nc2ncc3c(n2)CCN(C(=O)OC(C)(C)C)C3)cc1 -8.96%, Cc1ccc(-n2c(SCC(=O)c3ccccc3)nc3c([nH]c4ccccc43)c2=O)cc1 13.9%, Cc1cc2c(cc3c(SCc4nc(-c5ccccc5)oc4C)nnc(C)n32)o1 11.7%, Cc1ccccc1C(=O)NCc1nc(-c2ccc(Cl)cc2)no1 -1.57%, CCn1c(C(=O)Nc2cc(Cl)ccc2C)cc2sc(Cl)cc21 16.9%, COc1ccc(NC(=O)CSc2nc3ccccc3n2CC(=O)N2CCCCC2C)cc1 (stereo not drawn) 9.59%, Cc1cc(F)ccc1NC1(c2ccccc2)C(=O)c2ccccc2C1=O 2.11%, CN1CCN(C2(CNC(=O)COc3ccc(C(C)(C)C)cc3)CCCCC2)CC1 16.1%, COc1ccc(CNC(=O)c2ccc(NC(=O)N3CC4CCCN4c4ccccc43)cc2)cc1 (stereo not drawn) 12%, Cc1ccc(SCC(CC(C)C)N2CCN(CCc3ccccc3)CCC2=O)cc1 (stereo not drawn) 35%, COc1ccc(CCC(=O)NCc2ccc3c(c2)CCN3C(=O)c2ccc(F)cc2)cc1 -24.8%, CCN(CC)c1nn2c(=O)c(C(=O)NCCc3ccccc3)cnc2s1 26.2%, Cc1cc(O)c(C(c2ccccc2)N2CCN(c3ccccc3F)CC2)c(=O)n1Cc1ccco1 (stereo not drawn) 19%, COc1ccc(C2CC(=O)N(Cc3ccccc3C)c3c2c(C)nn3-c2nc(C)cc(C)n2)c(OC)c1 (stereo not drawn) 35.7%, CCOC(=O)C1CCCN(Cc2nc(N)nc(Nc3ccc(C)cc3)n2)C1 (stereo not drawn) -0.383%, C=C1CCN(C(CC(C)C)C(=O)NCc2cc(OC)c(OC)c(OC)c2)S(=O)(=O)c2ccccc21 (stereo not drawn) 6.7%, CC(=O)Nc1ccc(NC(=O)c2cc3sccc3n2Cc2ccc(F)cc2)cc1 8.5%, Cc1ccc(Nc2c(-c3ccc(N(C)C)cc3)nc3nc[nH]n23)cc1 -8.37%, Cc1ccc(Cl)cc1NC(=O)CSc1nccn1C 0.294%, Cc1cccc(C(=O)Nc2ccc(-c3nc4ncccc4o3)cc2C)c1 -6.3%, Cc1ccccc1C(=O)Nc1cc(C)c(O)c(-c2nc3ccccc3o2)c1 -18.1%, CCOc1ccc(-c2cc3c(=O)n(CC(=O)NCc4ccc(OC)cc4)ccn3n2)cc1 14.1%, CCC(Sc1nnc(-c2ccc(OC)cc2)c(-c2ccc(OC)cc2)n1)C(=O)NC1CCCCC1 (stereo not drawn) -8.91%, CCc1nnc(SCc2nc(-c3cccc(C)c3)oc2C)c2cc3sc(C)cc3n12 -4.34%, Cc1c(C(=O)N2CCCC2)oc2c1-c1nn(CC(=O)NCc3ccc(OC(C)C)cc3)cc1CC2 30.2%, COc1cccc(C(=O)NC2=NC(c3ccc(N(C)C)cc3)CC(=O)N2)c1 (stereo not drawn) 4.87%, Cc1cccc(Cn2c(=O)n(CCC(=O)NCCc3ccc(Cl)cc3)c(=O)c3sccc32)c1 -20.1%, CCc1cc2c(-c3ccccc3)cc(=O)oc2c2c1OCN(Cc1ccc(C)cc1)C2 -21.9%, Cc1ccc(Cn2cnc3c(cnn3C(C)(C)C)c2=O)c(F)c1 38.8%, Cc1cccc(NC(=O)CN(c2ccc(C(C)C)cc2)S(=O)(=O)c2c(C)nn(C)c2C)c1C 3.79%, Cc1c(NC(=O)C(C)(C)C)cccc1-c1nc2ccccc2s1 -0.118%, COc1cccc(NC(=O)c2csnn2)c1 -5.21%
